These results are taken from PubChem BioAssay (Tox21).

SMILES strings stand for the structures. Results filed as inconclusive are left out. Calls of active or inactive are those of the source. Unless noted, the call rests on the fitted dose curve; in most records, active means well fitted curve in the direction sought with a large enough effect in the repeat runs; inconclusive means weak or mixed curves; inactive means no such curve, though single readings can be large; an effect the other way counts as inactive or inconclusive.

The nature of assay [1]: qHTS assay to identify aromatase inhibitors - cell viability counter screen (AID 743084).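 Further: cells stimulated with testosterone during compound exposure; nearly all actives have a fitted effect of over 55% in size.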 Further: potency means the concentration at half of the fitted maximal effect. On the technique in general: Quantitative high-throughput screening tests each substance at several concentrations.
Assay [2] deals with Aryl hydrocarbon receptor (Homo sapiens) (UniProt P35869). Briefly: qHTS assay to identify small molecule that activate the aryl hydrocarbon receptor (AhR) signaling pathway (AID 743085).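 Further: HG2L7.5c1 human HepG2 liver cells with stably integrated DRE-driven firefly reporter; series mostly up to about 70 µM; nearly all actives have a fitted effect of over 15% in size.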 The method, boiled down: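 Cell line HG2L7.5c1 (human hepatoma, 20× DRE-luc). Plated, 5 h 37C, compound/DMSO added, 24 h 37C. CellTiter-Fluor 30 min 37C → fluorescence; then ONE-Glo 30 min RT → luminescence.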

Assay [3] in a line: qHTS assay to identify small molecule that activate the aryl hydrocarbon receptor (AhR) signaling pathway - cell viability counter screen (AID 743086). Further: nearly all actives have a fitted effect of over 45% in size. Further: potency means the concentration at half of the fitted maximal effect. The gist of the method: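 HepG2-AhR-luc (HG2L7.5c1) cells, 4000/well, were preincubated 5 h at 37C, exposed to compound in qHTS format for 24 hr at 37C, then given CellTiter-Fluor for 30 min; viability was read as fluorescence in the reporter wells.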

The target of assay [4] is Peroxisome proliferator-activated receptor gamma (Homo sapiens) (UniProt P37231). Briefly: qHTS assay to identify small molecule agonists of the peroxisome proliferator-activated receptor gamma (PPARg) signaling pathway (AID 743094; active means well fitted activation curve with a large enough effect in the signal ratio in the repeat runs, not every such curve was filed as active; the % refers to the signal ratio). The method, boiled down: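 Fluorescence-based beta-lactamase readout in HEK293H PPARg UAS-bla cells after 17 h compound exposure (37C) and 1 h B/G FRET substrate incubation at room temperature.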

Assay [5] in a line: qHTS assay to identify small molecule antagonists of the peroxisome proliferator-activated receptor gamma (PPARg) signaling pathway - cell viability counter screen (AID 743194). Further: nearly all actives have a fitted effect of over 55% in size. The method, boiled down:
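PPARg-UAS-bla HEK293H cells were plated, rested 5 h at 37 C, then treated with compounds plus rosiglitazone (50 nM final) for 17 h at 37 C; viability was then read by CellTiter-Glo luminescence after 30 min at room temperature.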

Assay [6] in a line: qHTS assay for small molecule agonists of the antioxidant response element (ARE) signaling pathway - cell viability counter screen (AID 743203; calls by dose curve; further: nearly all actives have a fitted effect of over 55% in size). The method, boiled down:
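Parallel cytotoxicity read-out for the ARE-bla screen: HepG2 reporter cells, 16 hrs with compounds, then CellTiter-Glo luminescence.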

A short description of assay [7]: qHTS assay for small molecule activators of the heat shock response signaling pathway - cell viability counter screen (AID 743209). Further: nearly all actives have a fitted effect of over 50% in size. The method, boiled down: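 To flag cytotoxic compounds, HSE-bla HeLa cells plated at 1500 cells/well were dosed for 5 h at 37 C, followed by the reporter FRET read and then CellTiter-Glo, with luminescence recorded 30 min after reagent addition.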

The nature of assay [8]: qHTS assay for small molecule activators of the heat shock response signaling pathway (AID 743210; active means well fitted activation curve with a large enough effect in the signal ratio in the repeat runs, with a control signal flat, not every such curve was filed as active; the % refers to the signal ratio; further: series mostly up to about 63 µM). The gist of the method:
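Heat shock element–beta-lactamase HeLa reporter cells; qHTS with compounds for 5 h at 37 C; detection by FRET substrate fluorescence after 2.5 h at RT.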

The nature of assay [9]: qHTS assay to identify small molecule agonists of the peroxisome proliferator-activated receptor delta (PPARd) signaling pathway - cell viability counter screen (AID 743211). Further: nearly all actives have a fitted effect of over 55% in size. The gist of the method:
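HEK293H PPARd-bla, 3000 cells/well; 5 h preincubation 37C/5% CO2; cpd in DMSO, 17 h 37C; B/G FRET substrate 2 h RT; CellTiter-Glo 30 min RT, luminescence.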

Assay [10] concerns the target Peroxisome proliferator-activated receptor delta (Homo sapiens) (UniProt Q03181). Nature of the assay: qHTS assay to identify small molecule agonists of the peroxisome proliferator-activated receptor delta (PPARd) signaling pathway (AID 743212; calls by dose curve;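 further: HEK293H cells with PPARd UAS beta-lactamase reporter GeneBLAzer system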). The gist of the method:
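Beta-lactamase reporter read by fluorescence (LiveBLAzer B/G FRET, 2 h, room temperature). Test agents, in DMSO, incubated at 37 C with PPARd-bla HEK293H cells.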

Assay [11] shares this target. Nature of the assay: qHTS assay to identify small molecule antagonists of the peroxisome proliferator-activated receptor delta (PPARd) signaling pathway (AID 743215; active means well fitted inhibition curve with a large enough effect in the signal ratio in the repeat runs, not every such curve was filed as active; the % refers to the signal ratio;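 further: cells stimulated with agonist L165041 at 300 nM final during compound exposure; series mostly up to about 62 µM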). The method, boiled down: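 Screen format: qHTS, antagonist mode. HEK293H PPARd-bla cells received compound and 300 nM L165041 (final), 17 h, 37 C. Beta-lactamase detected via FRET substrate fluorescence, 2 h, room temperature.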

Assay [12] in a line: qHTS assay to identify small molecule agonists of the farnesoid-X-receptor (FXR) signaling pathway - cell viability counter screen (AID 743218). Further: nearly all actives have a fitted effect of over 45% in size. The method, boiled down:
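Same-well cytotoxicity check on FXR-UAS-bla HEK 293T cells: 5 h attachment, 16 h compound at 37 C, CellTiter-Glo luminescence read at room temperature after 30 min.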

A short description of assay [13]: qHTS assay to identify small molecule antagonists of the farnesoid-X-receptor (FXR) signaling pathway - cell viability counter screen (AID 743221; active means well fitted cell-killing curve with a large enough effect in the repeat runs, not every such curve was filed as active; further: nearly all actives have a fitted effect of over 50% in size). The method, boiled down: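 Luminescence from CellTiter-Glo measures cytotoxicity in GeneBLAzer FXR-UAS-bla HEK 293T cells. Cells were exposed to compounds with 50 uM chenodeoxycholic acid (final) for 16 h at 37 C, in wells also used for the reporter readout.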

The target in assay [14] is Vitamin D3 receptor (Homo sapiens) (UniProt P11473). Briefly: qHTS assay to identify small molecule agonists of the vitamin D receptor (VDR) signaling pathway (AID 743222; calls by dose curve). The method, boiled down:
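Using LiveBLAzer B/G FRET detection, agonism was scored in VDR-bla cells exposed overnight (16 h, 37C) to DMSO-dissolved compounds; substrate incubation was 2 h at room temperature.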

For assay [15] the target is unchanged. Nature of the assay: qHTS assay to identify small molecule antagonists of the vitamin D receptor (VDR) signaling pathway (AID 743223; active means well fitted inhibition curve with a large enough effect in the signal ratio in the repeat runs, not every such curve was filed as active; the % refers to the signal ratio). The gist of the method: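 Antagonist mode uses 1alpha,25-dihydroxyvitamin D3 at 3 nM final as stimulus. VDR-bla cells receive compounds in DMSO, incubate 16 h at 37C, then a beta-lactamase FRET substrate for 2 h at room temperature before fluorescence measurement.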

A short description of assay [16]: qHTS assay for small molecule agonists of the antioxidant response element (ARE) signaling pathway (AID 743202; active means well fitted activation curve with a large enough effect in the signal ratio in the repeat runs, not every such curve was filed as active; the % refers to the signal ratio; further: potency means the concentration at half of the fitted maximal effect). The method, boiled down: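 Following a 16 h, 37 C exposure of reporter HepG2 cells (ARE-driven beta-lactamase, 2,000 cells/well) to compounds, FRET substrate was applied for 2 h at room temperature and fluorescence intensity recorded.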
A short description of assay [17]: qHTS assay to identify small molecule antagonists of the peroxisome proliferator-activated receptor delta (PPARd) signaling pathway - cell viability counter screen (AID 743213). Further: nearly all actives have a fitted effect of over 50% in size. The method, boiled down:
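PPARd-bla HEK293H cells (3000/well) got compound plus 300 nM L165041 agonist for 17 h at 37 C. Viability in the same wells came from CellTiter-Glo luminescence after 30 min at room temperature.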

Assay [18] has as its target Bile acid receptor (Homo sapiens) (UniProt Q96RI1). Briefly: qHTS assay to identify small molecule agonists of the farnesoid-X-receptor (FXR) signaling pathway (AID 743220; active means well fitted activation curve with a large enough effect in the signal ratio in the repeat runs, not every such curve was filed as active; the % refers to the signal ratio). The method, boiled down:
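FXR-UAS-bla HEK 293T cells carrying a UAS-driven beta-lactamase reporter were plated for 5 h at 37C/5% CO2, then exposed to DMSO-dissolved Tox21 10K compounds for 16 h at 37C. A LiveBLAzer B/G FRET substrate was loaded for 2 h at room temperature before fluorescence reading.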

Chain of Peroxisome proliferator-activated receptor gamma (Homo sapiens) (P37231 whole entry, looked up): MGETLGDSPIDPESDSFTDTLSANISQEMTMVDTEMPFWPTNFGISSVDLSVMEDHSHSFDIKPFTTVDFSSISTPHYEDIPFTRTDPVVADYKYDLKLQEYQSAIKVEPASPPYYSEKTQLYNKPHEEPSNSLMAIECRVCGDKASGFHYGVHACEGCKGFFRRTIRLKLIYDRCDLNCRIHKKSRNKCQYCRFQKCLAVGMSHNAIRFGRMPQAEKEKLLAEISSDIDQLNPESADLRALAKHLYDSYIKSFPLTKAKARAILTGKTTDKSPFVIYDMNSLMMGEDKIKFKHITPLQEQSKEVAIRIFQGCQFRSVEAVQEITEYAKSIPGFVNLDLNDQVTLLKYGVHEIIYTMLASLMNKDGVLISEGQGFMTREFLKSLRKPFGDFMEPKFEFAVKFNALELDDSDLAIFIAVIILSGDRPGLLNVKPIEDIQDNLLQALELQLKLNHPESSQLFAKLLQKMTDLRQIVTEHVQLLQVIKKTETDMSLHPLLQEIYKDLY
Chain of Aryl hydrocarbon receptor (Homo sapiens) (P35869 whole entry, looked up): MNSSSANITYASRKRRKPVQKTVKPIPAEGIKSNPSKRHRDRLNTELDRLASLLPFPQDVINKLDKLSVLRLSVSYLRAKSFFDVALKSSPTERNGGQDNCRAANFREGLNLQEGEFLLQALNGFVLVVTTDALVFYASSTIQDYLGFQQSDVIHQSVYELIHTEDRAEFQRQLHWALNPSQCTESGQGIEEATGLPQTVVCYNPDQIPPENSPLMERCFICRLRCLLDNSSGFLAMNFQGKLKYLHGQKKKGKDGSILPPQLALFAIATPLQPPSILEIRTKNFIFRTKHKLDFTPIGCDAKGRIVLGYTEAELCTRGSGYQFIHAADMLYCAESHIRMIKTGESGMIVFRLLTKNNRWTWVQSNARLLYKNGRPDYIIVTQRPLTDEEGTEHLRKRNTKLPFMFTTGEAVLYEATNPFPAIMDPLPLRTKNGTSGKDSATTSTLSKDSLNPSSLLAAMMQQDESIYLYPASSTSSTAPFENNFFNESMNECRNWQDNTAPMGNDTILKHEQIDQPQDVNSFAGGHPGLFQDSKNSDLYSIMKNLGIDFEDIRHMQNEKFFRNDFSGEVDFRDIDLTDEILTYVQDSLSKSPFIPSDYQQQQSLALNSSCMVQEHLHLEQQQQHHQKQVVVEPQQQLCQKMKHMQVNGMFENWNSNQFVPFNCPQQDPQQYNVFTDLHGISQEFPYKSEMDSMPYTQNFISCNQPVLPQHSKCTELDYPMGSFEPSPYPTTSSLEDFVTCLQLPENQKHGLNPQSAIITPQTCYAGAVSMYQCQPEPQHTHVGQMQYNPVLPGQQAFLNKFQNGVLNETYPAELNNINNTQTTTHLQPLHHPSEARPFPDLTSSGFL
Chain of Vitamin D3 receptor (Homo sapiens) (P11473 whole entry, looked up): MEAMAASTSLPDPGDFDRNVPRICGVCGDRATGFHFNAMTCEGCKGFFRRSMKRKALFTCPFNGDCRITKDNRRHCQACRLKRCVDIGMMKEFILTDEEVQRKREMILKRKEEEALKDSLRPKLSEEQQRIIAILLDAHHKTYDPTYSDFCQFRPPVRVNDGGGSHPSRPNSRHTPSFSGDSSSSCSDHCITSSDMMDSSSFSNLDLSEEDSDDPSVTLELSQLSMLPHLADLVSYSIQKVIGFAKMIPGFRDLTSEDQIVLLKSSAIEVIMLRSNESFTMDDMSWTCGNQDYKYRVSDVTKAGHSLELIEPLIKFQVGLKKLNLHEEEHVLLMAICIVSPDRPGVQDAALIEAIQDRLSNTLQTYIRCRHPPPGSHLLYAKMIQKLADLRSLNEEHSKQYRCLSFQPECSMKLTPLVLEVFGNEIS
Chain of Peroxisome proliferator-activated receptor delta (Homo sapiens) (Q03181 whole entry, looked up): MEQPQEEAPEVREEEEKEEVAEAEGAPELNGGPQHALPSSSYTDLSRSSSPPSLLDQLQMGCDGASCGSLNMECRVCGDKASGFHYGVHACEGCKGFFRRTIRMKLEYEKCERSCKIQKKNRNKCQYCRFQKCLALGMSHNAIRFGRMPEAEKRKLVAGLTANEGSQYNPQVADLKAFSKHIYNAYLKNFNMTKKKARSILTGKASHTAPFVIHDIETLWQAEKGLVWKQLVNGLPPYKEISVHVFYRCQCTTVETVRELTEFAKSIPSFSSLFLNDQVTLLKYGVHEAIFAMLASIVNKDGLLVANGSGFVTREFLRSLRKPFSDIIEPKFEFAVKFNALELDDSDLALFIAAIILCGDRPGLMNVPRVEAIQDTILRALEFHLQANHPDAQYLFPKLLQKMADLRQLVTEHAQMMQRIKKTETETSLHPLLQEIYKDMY
Chain of Bile acid receptor (Homo sapiens) (Q96RI1 whole entry, looked up): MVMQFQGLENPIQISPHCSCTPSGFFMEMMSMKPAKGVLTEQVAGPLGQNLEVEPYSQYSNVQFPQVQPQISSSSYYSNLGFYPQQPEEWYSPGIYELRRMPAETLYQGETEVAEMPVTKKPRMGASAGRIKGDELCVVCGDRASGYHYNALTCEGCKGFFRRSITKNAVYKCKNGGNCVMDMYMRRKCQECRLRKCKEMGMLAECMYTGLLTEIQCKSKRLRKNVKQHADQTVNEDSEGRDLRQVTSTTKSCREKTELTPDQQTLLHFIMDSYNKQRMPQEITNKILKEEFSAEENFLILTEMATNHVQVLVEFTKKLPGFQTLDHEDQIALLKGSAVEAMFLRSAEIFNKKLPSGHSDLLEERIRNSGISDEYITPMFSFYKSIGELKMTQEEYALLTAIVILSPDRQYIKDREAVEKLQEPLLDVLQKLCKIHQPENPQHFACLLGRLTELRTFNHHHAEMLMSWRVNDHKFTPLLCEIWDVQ

Regarding `Nc1cccc(S(=O)(=O)c2cccc(N)c2)c1`, the Potency result in assay [1], in assay [2], in assay [3], in assay [4], in assay [5] and in assay [6] was “inactive” in each case. For the same compound, the Potency result in [7], in assay [8], in [9], in assay [10], in assay [11] and in assay [12] was “inactive” throughout. Besides, the Potency entry in assay [13] and in assay [14] was “inactive” in each case. For the same compound, in [15], the compound was classed as inactive.

In the case of `Cn1c(=O)cc(Oc2ccc(F)cc2F)c2cnc(NCC(C)(C)O)nc21`, the Potency entry in [1], in [2], in assay [3], in assay [4], in [5] and in assay [6] was “inactive” throughout. In addition, the Potency entry in assay [10], in assay [17], in assay [18] and in assay [13] was “inactive” in each case. In assay [16], the Potency is 30.6 µM (active).

As to `CCN(CC)c1ccc2c(-c3ccccc3C(=O)O)c3ccc(=[N+](CC)CC)cc-3oc2c1`, the Potency in assay [1] was 8.63 µM (active); in assay [3] it was 9.69 µM (active). Besides, the Potency entry in [2], in [4], in assay [5], in assay [6], in assay [7] and in [8] was “inactive” throughout. In addition, the Potency entry in assay [17], in [13] and in [14] was “inactive” in each case.

For `C=C1[C@H]2CC[C@@H]3[C@H]2C(C)(C)CCC[C@]13C`, the Potency entry in assay [1], in assay [2], in assay [3], in assay [4], in [5] and in [16] was “inactive” each time. Besides, the Potency entry in [6], in [7], in assay [8], in assay [9], in [10] and in assay [11] was “inactive” throughout. Further, the Potency entry in assay [12], in assay [18] and in assay [13] was “inactive” each time.

Turning to `COC(C)(C)CCO`, the Potency entry in assay [1], in assay [2], in assay [3], in [4], in assay [5] and in assay [16] was “inactive” in each case. In addition, the Potency result in assay [6], in [7], in assay [8], in [9], in assay [10] and in [17] was “inactive” each time. The Potency entry in [11], in [12] and in assay [14] was “inactive” throughout. The call in assay [15] was inactive.

Take `CCCCCCCN`: the Potency result in [1], in assay [2], in assay [3], in assay [4], in assay [5] and in assay [16] was “inactive” in each case. For the same compound, the Potency result in assay [6], in [7], in [9], in assay [10], in assay [12] and in [18] was “inactive” throughout. Moreover, the Potency entry in [13] and in assay [14] was “inactive” each time. In addition, in assay [15], the outcome was inactive.

Take `CCCCCCCCCOS(=O)(=O)O`: the Potency entry in assay [1], in assay [2], in assay [3], in [4], in [6] and in [7] was “inactive” each time. Moreover, the Potency entry in assay [8], in [9], in assay [17], in [11], in assay [12] and in [13] was “inactive” each time. In addition, in [14], the Potency entry is “inactive”.
